Calls of active or inactive are those of the source. How the source made its calls: active means hit-call score of the fitted dose curve at least 0.9, where 1 is the maximum; inactive means score below 0.9.
Assay: ATG_TAL_CIS: Attagene CIS-FACTORIAL HepG2 Assay for human TAL Basal Promoter (AID 2282966)
Conditions: HepG2 Attagene cis-factorial TAL promoter reporter; actives raise or lower the signal
Experimental: ATG_CIS is a cell-based, multiplexed-readout assay that uses HepG2, a human liver cell line, with measurements taken at 24 hours after chemical dosing in a 24-well plate.ATG_TAL_CIS is one of 52 assay component(s) measured or calculated from the ATG_CIS assay. It is designed to make measurements of mRNA induction, a form of inducible reporter, as detected with fluorescence intensity signals by Reverse transcription polymerase chain reaction (RT-PCR) and Capillary electrophoresis technology.Data from the assay component ATG_TAL_CIS was analyzed into 1 assay endpoint. This assay endpoint, ATG_TAL_CIS, was analyzed with bidirectional fitting relative to DMSO as the negative control and baseline of activity. Using a type of inducible reporter, measures of mRNA for gain or loss-of-signal activity can be used to understand the background control at the transcription factor-level as they relate to the gene . Furthermore, this assay endpoint can be referred to as a secondary readout, because this assay has produced multiple assay endpoints where this one serves a background control function. To generalize the intended target to other relatable targets, this assay endpoint is annotated to the background measurement intended target family, where the subfamily is internal marker.
Human liver HepG2 cells are transiently transfected with multiple reporter transcription units (MRTUs) in 6-well plates using FuGene 6 reagent (Roche; 3 ml FuGene/1 mg DNA). The MRTU constructs are regulated by a cis-regulating element (promoter). […] A major difference between the CIS and TRANS system is that in CIS activities of endogenous TFs are measured, whereas the TRANS assay evaluates changes in activities of exogenous, chimeric NR-Gal4 proteins. […] At the end of 24 hour incubation, total RNA was isolated using TriZol reagent (Invitrogen). The isolated RNA is then reverse-transcribed using oligo(dT) primer and Mo-MLV reverse transcriptase (Invitrogen) with DNAse I (Ambion) treatment for 30 min. The one-tenth of the produced cDNA was amplified by PCR using Taq DNA polymerase (Invitrogen) and two reporter sequence-specific primers. The PCR products were fluorescently labeled by primer extension with 6-arboxyfluorescein (6-FAM) 5'-labeled reporter sequence-specific primer (2 min at 95 C, 20 s at 68 C and 10 min at 72 C) and these products were digested with 5U of HpaI (New England Biolabs) for 2h at 37 C. The fragments were purified using Qiaquick PCR columns (Qiagen), analyzed on an ABI 3130xL genetic analyzer (Applied Biosystems) with peak positions identified by using a set of X-rhodamine (ROX)-labeled MapMarker1000 molecular weight standards (BioVentures). The raw capillary electrophoresis data was processed using Attagraph software (Attagene).

Structure (SMILES) | outcome | AC50
COc1ccccc1[N+](=O)[O-] | inactive | 
COc1cc([C@@H]2c3cc4c(cc3[C@@H](O[C@@H]3O[C@@H]5CO[C@@H](C)O[C@H]5[C@H](O)[C@H]3O)[C@H]3COC(=O)[C@H]23)OCO4)cc(OC)c1O | inactive | 
CC=Cc1ccc(OCC)c(O)c1 | inactive | 
Clc1ccc(C(c2ccccc2Cl)C(Cl)Cl)cc1 (stereo not given) |  | 23.7 µM (active)
CCCC(=O)c1ccccc1 | inactive | 
Cc1cc(=O)oc2cc(N(C)C)ccc12 | inactive | 
CC1CCC(C(C)C)C(O)C1 (stereo not given) | inactive | 
CCCCCC(C)=O | inactive | 
CCCCCCC(C)Nc1ccc(Nc2ccccc2)cc1 (stereo not given) | inactive | 
O=C1OC2(c3ccccc31)c1ccc(O)c(Br)c1Oc1c2ccc(O)c1Br | inactive | 
CC=CC=CCOC(=O)C(C)C | inactive | 
CCCCCCCCC=CCCCCCCCC1=NCCN1CCO | inactive | 
CSCCC=O | inactive | 
O=c1[nH]c(=O)c2cn[nH]c2[nH]1 | inactive | 
C=CCOC(=O)CCCCCC | inactive | 
C=Cc1ccc(C(C)(C)C)cc1 | inactive | 
CC(C)CCOC(=O)c1ccccc1 | inactive | 
CCCCC(CC)COC(=O)c1ccc(O)cc1 (stereo not given) | inactive | 
CC1(C)O[C@@H]2C[C@H]3[C@@H]4CCC5=CC(=O)C=C[C@]5(C)[C@@]4(F)[C@@H](O)C[C@]3(C)[C@]2(C(=O)CO)O1 | inactive | 
BrCc1cccc(Oc2ccccc2)c1 | inactive | 

Structure (SMILES) | outcome | AC50
CCCCCCCC(=O)OCCCCCC | inactive | 
C[Si]1(C)O[Si](C)(C)O[Si](C)(C)O1 | inactive | 
C=C1CC[C@H](O)C/C1=C/C=C1\CCC[C@]2(C)[C@@H]([C@H](C)/C=C/[C@H](C)C(C)C)CC[C@@H]12 | inactive | 
O=C(O)c1cccnc1C(=O)O | inactive | 
CCC(Cl)C(Cl)C(Cl)CC(Cl)C(Cl)C(C)Cl (stereo not given) | inactive | 
Cc1ccc(OC(=O)c2ccccc2O)cc1 | inactive | 
CCc1ccc(O)c(OC)c1 | inactive | 
Nc1ccn([C@H]2CS[C@@H](CO)O2)c(=O)n1 | inactive | 
CCCCCCOCCOCCO | inactive | 
CCCCC(CC)(CO)CO | inactive | 
Cc1ccc(N)c(S(=O)(=O)O)c1 | inactive | 
CC1(C)CCC[C@]2(C)[C@H]3CCO[C@]3(C)CC[C@@H]12 | inactive | 
CCC(C)S (stereo not given) | inactive | 
O=C(CC(=O)c1ccccc1)c1ccccc1 | inactive | 
c1ccc(Oc2ccccc2)cc1 | inactive | 
C=C[Si]1(C)O[Si](C)(C=C)O[Si](C)(C=C)O[Si](C)(C=C)O1 (stereo not given) | inactive | 
CCc1ccc(O)cc1 | inactive | 
O=CCc1ccccc1 | inactive | 
CC(C)(C)C1=CC(=O)C(C(C)(C)C)=CC1=O | inactive | 
CCOC(=O)CCc1ccccc1 | inactive | 

Source: PubChem BioAssay (EPA / NIEHS)
